In article PMC4336329 (PLoS ONE, 2015):
The whole screen tested about 310,000 compounds, of which about 14,000 (4.5%) showed an effect of 50% or more. Effects have a minus sign here. Only a selection was taken, and strong results are over-represented in it overall.

Target: human ether-à-go-go-related gene (hERG) potassium channel (human, UniProt Q12809)
Assay: primary screen, population patch clamp on CHO cells stably expressing hERG; higher = less effect of the substance
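Note: peak tail current of the secondary pulse compared with the same well before compound.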

human ether-à-go-go-related gene (hERG) potassium channel, sequence (Q12809 whole entry, looked up): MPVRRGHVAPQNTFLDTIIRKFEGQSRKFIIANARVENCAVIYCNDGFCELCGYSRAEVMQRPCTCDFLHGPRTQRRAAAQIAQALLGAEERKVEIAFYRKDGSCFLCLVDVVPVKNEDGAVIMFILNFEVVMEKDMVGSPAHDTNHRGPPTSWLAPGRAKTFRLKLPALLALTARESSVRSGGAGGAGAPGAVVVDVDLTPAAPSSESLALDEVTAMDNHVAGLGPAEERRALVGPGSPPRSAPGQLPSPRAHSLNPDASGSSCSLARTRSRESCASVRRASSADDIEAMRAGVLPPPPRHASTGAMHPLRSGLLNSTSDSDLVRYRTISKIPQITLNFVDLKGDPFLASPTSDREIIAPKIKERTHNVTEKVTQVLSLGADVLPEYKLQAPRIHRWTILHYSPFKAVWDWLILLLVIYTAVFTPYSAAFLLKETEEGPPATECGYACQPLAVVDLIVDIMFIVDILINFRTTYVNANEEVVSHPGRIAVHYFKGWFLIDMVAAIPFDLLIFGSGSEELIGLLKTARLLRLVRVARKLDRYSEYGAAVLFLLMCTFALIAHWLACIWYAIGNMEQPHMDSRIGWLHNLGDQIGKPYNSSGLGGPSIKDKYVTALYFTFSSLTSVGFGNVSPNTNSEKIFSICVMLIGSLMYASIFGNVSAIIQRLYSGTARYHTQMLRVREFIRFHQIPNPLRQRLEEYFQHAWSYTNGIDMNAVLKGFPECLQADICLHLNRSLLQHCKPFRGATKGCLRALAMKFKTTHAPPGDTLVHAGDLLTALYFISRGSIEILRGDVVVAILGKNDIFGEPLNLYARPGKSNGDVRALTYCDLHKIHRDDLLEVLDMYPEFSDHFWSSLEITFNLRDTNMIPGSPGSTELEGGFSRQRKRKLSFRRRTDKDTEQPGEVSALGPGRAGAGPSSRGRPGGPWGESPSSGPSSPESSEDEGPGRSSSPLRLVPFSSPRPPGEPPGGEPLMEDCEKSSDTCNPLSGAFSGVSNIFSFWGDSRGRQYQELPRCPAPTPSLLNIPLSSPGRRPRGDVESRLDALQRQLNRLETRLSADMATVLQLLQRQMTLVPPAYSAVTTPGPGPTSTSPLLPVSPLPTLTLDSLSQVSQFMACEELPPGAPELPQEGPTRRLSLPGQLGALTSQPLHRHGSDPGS

SMILES | hERG current change (%, negative = inhibition) at 10uM
CCOC(=O)N1CCC(Nc2c(N3CCN(c4cccc(C(F)(F)F)c4)CC3)c(=O)c2=O)CC1 | -76.8%
O=C(COc1coc(CN2CCN(c3ccccc3)CC2)cc1=O)NC1CCCC1 | -13.6%
CCO[C@H]1OC(C(=O)Nc2ccccc2)=C[C@@H](C2CC2)[C@@H]1CCCO | 1.16%
CN(CC(=O)Nc1ccccc1Br)C(=O)c1cc2c(s1)CCCCC2 | -1.74%
Cc1c(Br)c(=O)oc2c(Br)c(O)ccc12 | 19.9%
COCCCn1c(=NC(=O)c2ccccc2)c(C#N)cc2c(=O)n3cccc(C)c3nc21 | -71.5%
CC(C)c1cc(CNC(=O)c2ccc(OC3CCN(Cc4ccccn4)CC3)cc2)on1 | -16.1%
CC(C)(C)c1ccc(C(=O)Nc2cccc3c(=O)[nH][nH]c(=O)c23)cc1 | -9.65%
CC(OC(=O)C1CC1)C(=O)Nc1ncc(Cl)cc1Cl (centres unmarked) | 18.1%
COc1ccc(-n2c(C)cc(C(=O)Cn3nc(C(=O)O)c4ccccc4c3=O)c2C)cc1 | -1.43%
O=C(c1cc(COc2ccc(F)cc2Cl)on1)N1CCN(C2CCCC2)CC1 | -61.4%
CN(CC(=O)Nc1ccc(Cl)c(C(F)(F)F)c1)C(=O)/C=C/c1ccco1 | 5.99%
C/C(=C\C(=O)c1cccnc1)Nc1ccc(O)cc1 | -6.35%
CC(=O)N1CCN(CC(C)(C)NS(=O)(=O)c2ccc(C)cc2)CC1 | 7.76%
Cn1c(=O)c2c(nc(N3CCN(C(=O)c4ccco4)CC3)n2CCSc2ncccn2)n(C)c1=O | -57.4%
Cc1ccc(C)c(Cn2nnc3c(=O)[nH]c(C4CCCN(C(=O)c5cccs5)C4)nc32)c1 (centres unmarked) | 0.859%
Fc1ccc(/C=N/NC(=S)Nc2ccc(Cl)cc2)cc1F | 9.62%
N/C(=N\OC(=O)N1CCOCC1)c1ccc(Br)cc1 | 17.6%
CCOC(=O)CCCCCNC(=O)c1c(O)[nH]c(=O)[nH]c1=O | 17.7%
CCN1C(=O)C2C(C1=O)N1C(c3cccs3)C3C(=O)N(CC)C(=O)C3N1C2c1cccs1 (centres unmarked) | 15.7%
CC(C)(C)NC(=O)CCCSc1nc2ccccc2s1 | -24.4%

SMILES | hERG current change (%, negative = inhibition) at 10uM
O=S(=O)(Nc1ccc(Cl)cc1)c1cccc2cccnc12 | 12.8%
COCCNC(=S)NN(c1ccccc1)c1ccccc1 | -1.18%
Cc1cc(C(=O)COC(=O)CC2Sc3ccccc3NC2=O)c(C)n1-c1ccccc1 (centres unmarked) | 28%
O=C(CSc1nc2[nH]ncc2c(=O)[nH]1)Nc1cccc([N+](=O)[O-])c1 | -19.2%
CCCCN(CCCC)C(=O)c1sc2nc(N3CCOCC3)c3c(c2c1N)CCCC3 | 9%
CCOC(=O)c1oc2ccccc2c1CN1CCN(C(=O)c2ccccc2)CC1 | -41.7%
CCC(C)(C)n1nnnc1C(c1ccccc1)N1CCN(Cc2ccccc2)CC1 (centres unmarked) | -32%
Cc1cc(N2CCN(c3ccc([N+](=O)[O-])c4cccnc34)CC2)c2ccccc2n1 | -64.3%
CN(C)S(=O)(=O)c1cccc(NC(=O)c2cc([N+](=O)[O-])ccc2N2CCCCC2)c1 | -53%
COCCCNC(=O)CSc1nc2ccc(N3CCOCC3)cc2c(=O)n1CCc1ccccc1 | -59.8%
COC(=O)CN1C(=O)Nc2ccc(Br)cc2C1c1ccccc1 (centres unmarked) | -14.6%
CCOC(=O)c1cc(-c2ccccc2)sc1NC(=O)C(C)C | 13.8%
O=C1COc2ccc(S(=O)(=O)NCCc3ccccc3)cc2N1 | 10.7%
Cc1cc(S(=O)(=O)NCC(C)C)ccc1OCC(=O)N1CCN(Cc2ccccc2)CC1 | -35.2%
Cc1ccc(S(=O)(=O)NCC(=O)N(CC(=O)NCc2ccco2)Cc2ccccc2)cc1 | -10.2%
C=CCc1ccc(OCCn2cncn2)c(OC)c1 | 7.93%
COc1cccc(-c2nc(CS(=O)(=O)CC(=O)NCCCN3CCOCC3)c(C)o2)c1 | 7.17%
CC(C)NC(=NCc1ccc(Cl)cc1Cl)Nc1ccccc1 | -53%
CC(NC(=O)C1CCCN(C(=O)c2ccc(Cl)cc2)C1)c1cccc(C(F)(F)F)c1 (centres unmarked) | -51.2%
OCC1(Cc2ccccc2)CCCN(Cc2ccc(-c3ccco3)cc2)C1 (centres unmarked) | -5.88%
